In all, about 33,000 sequences were measured (“E-score (-0.5 to 0.5)”: median about -0.041, highest 2% from about 0.37 on). For the sample, the highest values were picked, then their nearest neighbours and some sequences at random.
target: T1, Ecm22 (UniProt Q05958); assay: PBM E-score (8-mer binding enrichment) (E-score (-0.5 to 0.5)); higher = stronger / more preferred TF binding; settings: protein concentration: 200 nM; construct: GST-full length
T1 sequence: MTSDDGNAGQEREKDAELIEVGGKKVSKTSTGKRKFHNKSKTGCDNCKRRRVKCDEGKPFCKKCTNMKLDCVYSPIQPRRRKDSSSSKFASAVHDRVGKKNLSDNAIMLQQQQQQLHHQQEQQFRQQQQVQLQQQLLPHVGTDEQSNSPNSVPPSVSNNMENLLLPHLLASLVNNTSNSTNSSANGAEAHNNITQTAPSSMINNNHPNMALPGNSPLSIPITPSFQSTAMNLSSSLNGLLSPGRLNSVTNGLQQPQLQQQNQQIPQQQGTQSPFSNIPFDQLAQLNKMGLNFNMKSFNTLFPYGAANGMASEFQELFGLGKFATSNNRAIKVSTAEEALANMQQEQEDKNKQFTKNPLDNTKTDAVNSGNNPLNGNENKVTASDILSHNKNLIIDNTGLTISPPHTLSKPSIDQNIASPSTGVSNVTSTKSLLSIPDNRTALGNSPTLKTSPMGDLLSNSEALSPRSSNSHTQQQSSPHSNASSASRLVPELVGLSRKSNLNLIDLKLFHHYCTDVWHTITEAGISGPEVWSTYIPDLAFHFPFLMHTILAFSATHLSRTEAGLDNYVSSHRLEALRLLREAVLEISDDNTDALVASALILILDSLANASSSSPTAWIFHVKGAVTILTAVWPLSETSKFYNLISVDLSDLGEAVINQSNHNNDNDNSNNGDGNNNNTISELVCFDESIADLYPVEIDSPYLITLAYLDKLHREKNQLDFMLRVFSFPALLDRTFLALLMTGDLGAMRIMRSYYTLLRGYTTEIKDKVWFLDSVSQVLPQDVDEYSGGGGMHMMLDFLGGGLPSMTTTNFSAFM
Method in brief: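 Each ungapped eight-base word and its reverse complement, pooled, received an E-score from the Universal PBM Analysis Suite. Underlying scans, normalised with masliner, recorded fluorescent anti-GST bound to GST-tagged yeast transcription factors. These were applied at about 100-200 nM to universal all-10-mer Agilent arrays double-stranded by primer extension.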

Row | Sequence | PBM E-score
1 | ATCGTGCG | 0.228
2 | CCCCGTAA | 0.211
3 | CAAGGACA | -0.247
4 | GAACGGAC | 0.279
5 | ACGAACCG | 0.368
6 | ACTACGAC | 0.329
7 | AACGAGAG | 0.433
8 | ACCGCTAA | 0.144
9 | CTCGCAAG | 0.17
10 | GACGTAGA | -0.0256
11 | CGTACCTA | 0.441
12 | ACCGTCGA | -0.216
13 | CACGTTTC | -0.0133
14 | GCTAGCCC | -0.379
15 | AGTGTACG | 0.389
16 | AACGACCC | 0.386
17 | CGTTCAAA | 0.361
18 | CAAGGGTA | -0.0852
19 | GTTCCAAC | 0.135
20 | CACGTTCA | -0.131
21 | CAGCGAGA | 0.0257
22 | AGAGAGAT | -0.163
23 | CGAGTACC | 0.21
24 | GAAGAAGC | -0.234
25 | CGGTCGGA | 0.0409

Row | Sequence | PBM E-score
26 | TCGTATCA | 0.463
27 | AATCGTAC | 0.458
28 | GCATGCCA | 0.0106
29 | CATACGGA | 0.362
30 | CGGCATCA | 0.0766
31 | CGTACGAA | 0.448
32 | CCCGTTCA | 0.267
33 | CCGGATAA | 0.0584
34 | ACGTAAGA | 0.105
35 | ATTGTACC | 0.00485
36 | GCTTCGCA | 0.193
37 | CAGGTACG | 0.423
38 | ACCACAAC | 0.0744
39 | TGCACAAA | -0.22
40 | GCGAGGCA | 0.296
41 | CGTACGCA | 0.36
42 | GCGTAGAA | -0.0103
43 | CCTTGAAA | -0.0768
44 | CTCTCGTC | 0.0625
45 | CTGCCTCA | -0.257
46 | CTAGTTAA | -0.153
47 | AGGGTTAT | -0.0839
48 | ACGACCAA | 0.371
49 | TAAAGCGA | 0.213
50 | CACCAGCA | -0.028

Row | Sequence | PBM E-score
51 | GCCGTAGC | 0.163
52 | GTGGCAAA | -0.187
53 | AGCGAGCG | 0.345
54 | TCGCCCGA | -0.102
55 | ACACGAAA | 0.224
56 | AGGTATAT | -0.117
57 | AAGGTACT | 0.0334
58 | TTAACGAA | 0.411
59 | CACGAATG | 0.052
60 | AGCGTATG | 0.136
61 | AAACGGGG | 0.361
62 | ACGCTCGG | 0.21
63 | AGGGAACG | 0.465
64 | ATCATACC | 0.00527
65 | CTATACTC | 0.0609
66 | ATACGGGA | 0.389
67 | CCGAACGG | 0.222
68 | CCATCGTA | 0.428
69 | CTGTTCCA | -0.186
70 | GTACGACA | 0.48
71 | AGCTGAAA | -0.106
72 | GATTCGGA | 0.171
73 | ACGCTGGA | 0.126
74 | CTATCGTA | 0.406
75 | GGATCGAA | 0.251

Row | Sequence | PBM E-score
76 | GACGAAGC | 0.0937
77 | GATTAGCC | 0.0338
78 | ACCTCACA | -0.106
79 | GACCAGGA | -0.0856
80 | AGCAGCCT | -0.102
81 | AAGCGTTA | 0.00424
82 | CGCCAGTC | 0.014
83 | ATGATACG | 0.377
84 | GCCGTAAA | 0.366
85 | CAGGCTGC | -0.272
86 | CGCATGCG | 0.0792
87 | TAGAACTA | -0.0234
88 | ACCGTCGC | 0.278
89 | GACGAAGA | 0.0867
90 | CGAGTATC | 0.246
91 | GCTCGTCA | 0.0115
92 | AGTACGTC | 0.0542
93 | AGCGTGGG | -0.0957
94 | CACGGACG | -0.0335
95 | AAGACGTC | 0.00719
96 | CTCGTTAC | 0.371
97 | AAGAGGTG | -0.0239
98 | CATACGCG | 0.269
99 | ACGGTTTA | 0.0698
100 | ATATGGAT | 0.133

Row | Sequence | PBM E-score
101 | CTAACGAC | 0.282
102 | CCACGTTA | 0.0599
103 | ACCGAAAT | 0.15
104 | CGAACGAC | 0.389
105 | CACGAGTC | -0.0272
106 | GCGAACCA | 0.146
107 | ATTCTGGG | -0.192
108 | CACCGTAA | 0.277
109 | CTACGAAA | 0.302
110 | GAAGTCGC | 0.108
111 | CGAAGCAG | 0.147
112 | AGACGGCG | -0.0146
113 | AGGATTAG | -0.0677
114 | TCGCTAAA | 0.34
115 | TCGCACGA | 0.183
116 | GACGAAAA | 0.196
117 | AGTATACG | 0.433
118 | CCGTTCCC | 0.464
119 | GTCGTACA | 0.484
120 | CGTTCCAC | 0.405
121 | GGCGTTTA | 0.166
122 | ACGGCGAT | 0.377
123 | CGTACCGC | 0.47
124 | TCGAGCGA | 0.0676
125 | CCTTCGTC | 0.0674

Row | Sequence | PBM E-score
126 | GAAAAAGC | -0.00535
127 | ATTTATAA | 0.0523
128 | CTCTAGAA | -0.201
129 | CCGGTCTA | -0.0788
130 | CTAAGCGA | 0.385
131 | ACGTATAC | 0.381
132 | CTACGGAG | -0.0418
133 | CTAAGAAG | -0.0845
134 | ACGACCCT | 0.331
135 | CAACGAAC | 0.272
136 | ACATCTTG | -0.0408
137 | GAACCGTA | 0.248
138 | ACTGGGGC | -0.276
139 | ACTCGGTC | 0.229
140 | CGTAAACA | 0.385
141 | CATACGGG | 0.36
142 | CGGTTCGC | 0.151
143 | CCTCGTAC | 0.491
144 | GACGCCTA | -0.221
145 | ACGGGGGA | 0.16
146 | GTCGCTGA | -0.073
147 | CGTTAAGC | 0.4
148 | CCCGCAAA | 0.148
149 | GGCATCCC | -0.315
150 | CGCTTGGC | 0.0372

Row | Sequence | PBM E-score
151 | CCGTATAA | 0.473
152 | GGGTACGA | 0.491
153 | ATCGTTGG | -0.0634
154 | ATTGCGCG | 0.148
155 | AAACGAAG | 0.457
156 | ACGAGGAC | 0.42
157 | GTGTACCA | 0.0289
158 | GCGTATAC | 0.406
159 | CGGACCCG | 0.21
160 | GTCGGTCA | 0.258
161 | ATTCCCAG | -0.0258
162 | ATACAGAG | -0.0254
163 | CCGAGGCG | 0.0444
164 | AACATCAA | 0.0313
165 | AAATCTGA | -0.168
166 | CCGACGGA | 0.0916
167 | CACGACCA | 0.0103
168 | CTGAACTA | -0.092
169 | TAGTACGA | 0.443
170 | GGAAAATA | 0.0993
171 | ACTTCACG | -0.0496
172 | CCGTACGG | 0.378
173 | GAATCGCA | -0.0229
174 | ACCGTTCC | 0.434
175 | AGTACGAG | 0.456

Row | Sequence | PBM E-score
176 | CCATTGGA | -0.162
177 | GACGAATC | 0.106
178 | GTACGGAA | 0.4
179 | GACCGTAC | 0.362
180 | CCGTATAG | 0.465
181 | ATAACGAA | 0.185
182 | AGCCTGGC | -0.142
183 | ATCGTACA | 0.465
184 | GATACAAA | 0.163
185 | ACCTTCGG | 0.188
186 | CACGTACC | 0.285
187 | ATCTCGTC | 0.158
188 | AATTCGTA | 0.441
189 | CGTTCCTC | 0.452
190 | ACACTCCT | -0.163
191 | GGCATTCA | -0.0839
192 | AGTACACC | 0.0652
193 | ACTTCGTA | 0.434
194 | TCGAACAA | 0.109
195 | CGGTCGTC | -0.0294
196 | AGAGACGC | 0.0019
197 | ATTAACGC | 0.122
198 | ACGTATAT | 0.371
199 | AGTTCCAG | -0.172
200 | AGTTTAGA | -0.186

Row | Sequence | PBM E-score
201 | AATACGTG | 0.15
202 | CAGTACGG | 0.27
203 | ACGAGAAT | 0.385
204 | CCCGGGAA | -0.0348
205 | AACCTTTC | -0.0282
206 | GGAACGGA | 0.435
207 | CGAAACCA | 0.28
208 | TACGAGTA | 0.467
209 | CCTGTACA | -0.174
210 | GGCATGAC | -0.121
211 | GAATCGTC | 0.14
212 | GCTGGCAC | -0.325
213 | AGTAGTCG | 0.238
214 | ACTTACGG | 0.207
215 | AGTACGAA | 0.42
216 | TATGCAGA | 0.0611
217 | AATTCAGT | -0.189
218 | ATGTCGTG | 0.0288
219 | TCGTAGAA | 0.384
